Experimental data as given in PubChem BioAssay (EPA / NIEHS).
Results filed as inconclusive are left out. More than one record can exist for a structure, and the calls need not agree. Activity calls are given as the source filed them. The calls were made as follows, unless noted: active = hit-call score of the fitted dose curve at least 0.9, where 1 is the maximum; inconclusive = response in the unintended direction; inactive = score below 0.9.

What was measured:
[1] = target: Estrogen receptor (Homo sapiens) (UniProt P03372); assay: NVS_NR_hER: NovaScreen (NVS) Nuclear Receptor Binding Assay for human Estrogen Receptor (ER) (AID 2283348)
Summary of the method: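 Cell-free MCF7-derived ER preparation, specific radioligand displaced by test compound, read by scintillation counting 18 h post-dosing. Duplicate single-point 25 uM screen, then concentration-response confirmation; DMSO baseline.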

[2] = target: Estrogen receptor (Homo sapiens) (UniProt P03372); assay: OT_ER_ERaERa_1440: Odyssey Thera (OT) 24-hour HEK293T Protein-Complementation Assay for Estrogen Receptor-alpha/-alpha Homodimer (AID 2283349);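 also: hits raise fluorescence above DMSO for agonists and antagonists alike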
Summary of the method: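 HEK293T, stable ERα LBD (aa 310-547) homodimer PCA; 24 h compound exposure; mean fluorescence intensity (nuclear for agonists, nuclear plus cytoplasmic for antagonists) vs vehicle; positive fitting direction, DMSO baseline.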

[3] = target: Estrogen receptor (Homo sapiens) (UniProt P03372); assay: OT_ER_ERaERa_0480: Odyssey Thera (OT) 8-hour HEK293T Protein-Complementation Assay for Estrogen Receptor-alpha/-alpha Homodimer (AID 2283351);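 also: rise in fluorescence from reassembled reporter fragments on ERα LBD homodimer in nucleus or whole cell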
Summary of the method: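 Read-out: fluorescence intensity rise relative to DMSO, nuclear for agonists, nuclear plus cytoplasmic for antagonists. Construct is the ERα LBD (aa 310-547) homodimer fragment-complementation pair, stably expressed in HEK293T; exposure 8 h.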

[4] = target: Estrogen receptor beta (Homo sapiens) (UniProt Q92731); assay: OT_ER_ERbERb_0480: Odyssey Thera (OT) 8-hour HEK293T Protein-Complementation Assay for Estrogen Receptor-beta/-beta Homodimer (AID 2283357);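 also: active means signal gain over DMSO baseline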
Summary of the method: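 ER-beta LBD homodimer PCA stably expressed in HEK293T; 8 h compound exposure, then formaldehyde fixation and Draq5 staining. Gain in nuclear/cytoplasmic fluorescence intensity versus DMSO vehicle, read on laser scanning cytometer.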

[5] = target: mouse Estrogen Receptor alpha (Era), Esr1 (gene 13982) (UniProt P19785); assay: NVS_NR_mERa: NovaScreen (NVS) Nuclear Receptor Binding Assay for mouse Estrogen Receptor alpha (Era) (AID 2283378);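 also: hit means loss of bound radioligand signal relative to DMSO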
Summary of the method: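 Test chemicals competed against a specific radioligand for binding to cell-free mouse Era. Duplicate wells at 25 uM were read 18 hours later by filter-based radiodetection, with loss of signal against DMSO scored as activity.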

[6] = target: Estrogen receptor beta (Homo sapiens) (UniProt Q92731); assay: OT_ER_ERbERb_1440: Odyssey Thera (OT) 24-hour HEK293T Protein-Complementation Assay for Estrogen Receptor-beta/-beta Homodimer (AID 2283380);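 also: scored as signal increase over DMSO baseline for both agonists and antagonists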
Summary of the method: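 Fluorescence increase, nuclear for agonists or whole-cell for antagonists, relative to DMSO vehicle, quantified by laser scanning cytometer after fixation and Draq5 staining. Readout from 24 h treatment of HEK293T cells carrying complementation-paired ER beta LBD (aa 310-547).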

[7] = target: Estrogen receptor (Homo sapiens) (UniProt P03372); assay: OT_ERa_GFPERaERE_0480: Odyssey Thera (OT) 8-hour HeLa Transcription Induction Assay for Estrogen Receptor (AID 2283381; active = hit-call score of the fitted dose curve at least 0.9, where 1 is the maximum; inactive = score below 0.9)
Summary of the method: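 GFP-ERE reporter, HeLa, 8 h exposure. Readout: fluorescence microscopy, high-content image analysis. Fit direction positive vs DMSO negative control.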

[8] = target: Estrogen receptor (Homo sapiens) (UniProt P03372); assay: OT_ERa_GFPERaERE_0120: Odyssey Thera (OT) 2-hour HeLa Transcription Induction Assay for Estrogen Receptor (AID 2283382)
Summary of the method: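 Fluorescence microscopy read-out: inducible fluorescent protein reporter in HeLa cells, imaged 2 h post-dose. Signal increase over DMSO negative control fitted as single primary endpoint via high content image analysis.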

[9] = target: rat Mineralocorticoid Receptor (MR), Nr3c2 (gene 25672) (UniProt P22199); assay: NVS_NR_rMR: NovaScreen (NVS) Nuclear Receptor Binding Assay for rat Mineralocorticoid Receptor (MR) (AID 2283355)
Summary of the method: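 Primary HTS ran in duplicate at a single 25 uM concentration, with concentration-series follow-up for actives. Receptor source: adrenalectomized rat brain supernatant, cell-free. Radioligand displacement read by scintillation at 24 h, relative to DMSO baseline.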

PGR (gene 5241) = PGR (gene 5241) (UniProt P06401); assay: NVS_NR_hPR: NovaScreen (NVS) Nuclear Receptor Binding Assay for human Progestron Receptor (PR) (AID 2283360);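 also: active means loss of bound radioligand signal versus DMSO baseline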
Summary of the method: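 T47D lysate; tritiated or iodinated radioligand; scintillation count at 18 h. DMSO = negative control/baseline. Primary: 25 uM, duplicate. Secondary: concentration series for actives.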

[10] = target: Glucocorticoid receptor (Homo sapiens) (UniProt P04150); assay: NVS_NR_hGR: NovaScreen (NVS) Nuclear Receptor Binding Assay for human Glucocorticoid Receptor (GR) (AID 2283363);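 also: activity is loss of specific radioligand binding signal relative to DMSO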
Summary of the method: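 Compounds first tested in duplicate at 25 uM, actives followed up in concentration series. Binding to extracted GR protein measured as competitive radioligand displacement, filter scintillation read 16 h post-dosing, normalised to DMSO.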

[11] = target: Androgen Receptor/SRC-1 Co-activator, AR (gene 367) (UniProt P10275); assay: OT_AR_ARSRC1_0480: Odyssey Thera (OT) 8-hour HEK293T Protein-Complementation Assay for Androgen Receptor/SRC-1 Co-activator (AID 2283354);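 also: hits raise the complementation signal above DMSO so AC50 marks enhancers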
Summary of the method: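 Reconstituted split-Venus YFP signal from AR–SRC-1 interaction, read by imaging 8 h post-dose in stable HEK293T lines. The 488 nm nucleus-to-cytoplasm ratio (≥400 cells/image) was fitted upward against DMSO.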

[12] = target: human Thyroid Receptor Alpha (TRa), THRA (gene 7067) (UniProt P10827); assay: NVS_NR_hTRa_Antagonist: NovaScreen (NVS) Nuclear Receptor Binding Assay for human Thyroid Receptor Alpha Antagonism (TRa) (AID 2283362);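 also: activity is loss of signal relative to DMSO baseline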
Summary of the method: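 Chemicals were first screened in duplicate at 25 uM, then actives were retested in concentration series. Binding to the extracted receptor was measured 1 h after dosing by AlphaLISA chemiluminescence, with decreased signal versus DMSO scored as activity.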

[13] = target: Nuclear receptor subfamily 1 group I member 2 (Homo sapiens) (UniProt O75469); assay: NVS_NR_hPXR: NovaScreen (NVS) Nuclear Receptor Binding Assay for human Pregnane X Receptor (PXR) (AID 2283365);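 also: a drop in FRET signal versus DMSO baseline means the compound binds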
Summary of the method: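 Binding was measured by time-resolved fluorescence resonance energy transfer after a 2 h exposure of extracted human PXR protein without cells. Compounds were first tested at 25 uM in duplicate, with concentration series for actives; DMSO defined baseline.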

[14] = target: rat Serotonin Transporter (SERT), Slc6a4 (gene 25553) (UniProt P31652); assay: NVS_TR_rSERT: NovaScreen (NVS) Transporter Assay for rat Serotonin Transporter (SERT) (AID 2283375)
Summary of the method: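 Steps: rat forebrain membranes dosed with chemical (25 uM duplicate primary; concentration series for actives); 1 h incubation; labelled ligand bound, filtered, counted by scintillation. Activity scored as signal loss vs DMSO.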

Measured: AC50

Sequence of mouse Estrogen Receptor alpha (Era), Esr1 (gene 13982) (P19785 whole entry, looked up): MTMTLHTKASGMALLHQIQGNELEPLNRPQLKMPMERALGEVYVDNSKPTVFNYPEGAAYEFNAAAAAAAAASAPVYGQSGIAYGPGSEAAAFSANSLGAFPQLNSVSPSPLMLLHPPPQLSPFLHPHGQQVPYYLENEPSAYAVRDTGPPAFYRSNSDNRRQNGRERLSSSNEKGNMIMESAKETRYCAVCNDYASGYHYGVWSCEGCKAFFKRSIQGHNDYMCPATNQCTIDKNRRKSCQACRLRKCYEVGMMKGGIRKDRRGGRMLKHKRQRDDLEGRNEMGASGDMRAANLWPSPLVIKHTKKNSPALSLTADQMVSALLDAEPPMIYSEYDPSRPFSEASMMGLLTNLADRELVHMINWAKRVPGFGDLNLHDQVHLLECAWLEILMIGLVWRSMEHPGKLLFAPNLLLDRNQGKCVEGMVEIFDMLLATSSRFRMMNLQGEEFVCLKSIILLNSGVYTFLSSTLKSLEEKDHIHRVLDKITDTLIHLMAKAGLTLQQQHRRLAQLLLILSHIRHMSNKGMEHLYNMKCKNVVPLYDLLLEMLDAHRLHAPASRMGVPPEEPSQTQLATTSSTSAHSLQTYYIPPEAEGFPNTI
Sequence of Estrogen receptor (Homo sapiens) (P03372 whole entry, looked up, the tested form may be a part): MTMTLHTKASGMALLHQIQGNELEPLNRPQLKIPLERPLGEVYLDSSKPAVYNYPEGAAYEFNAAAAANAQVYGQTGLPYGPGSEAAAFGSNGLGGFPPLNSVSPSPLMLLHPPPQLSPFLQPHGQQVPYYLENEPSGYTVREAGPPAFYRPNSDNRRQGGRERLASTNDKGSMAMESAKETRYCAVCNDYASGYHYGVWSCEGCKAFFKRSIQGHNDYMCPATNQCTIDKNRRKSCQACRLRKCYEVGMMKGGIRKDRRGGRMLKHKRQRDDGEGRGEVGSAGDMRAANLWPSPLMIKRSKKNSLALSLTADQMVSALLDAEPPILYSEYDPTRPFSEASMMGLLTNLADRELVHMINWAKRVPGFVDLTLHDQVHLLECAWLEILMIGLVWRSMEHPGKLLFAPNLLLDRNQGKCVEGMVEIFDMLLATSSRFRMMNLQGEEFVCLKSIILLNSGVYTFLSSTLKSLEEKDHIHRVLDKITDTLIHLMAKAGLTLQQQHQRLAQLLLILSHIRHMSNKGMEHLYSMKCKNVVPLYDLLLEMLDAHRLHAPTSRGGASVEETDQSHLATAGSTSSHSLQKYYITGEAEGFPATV
Sequence of Androgen Receptor/SRC-1 Co-activator, AR (gene 367) (P10275 whole entry, looked up): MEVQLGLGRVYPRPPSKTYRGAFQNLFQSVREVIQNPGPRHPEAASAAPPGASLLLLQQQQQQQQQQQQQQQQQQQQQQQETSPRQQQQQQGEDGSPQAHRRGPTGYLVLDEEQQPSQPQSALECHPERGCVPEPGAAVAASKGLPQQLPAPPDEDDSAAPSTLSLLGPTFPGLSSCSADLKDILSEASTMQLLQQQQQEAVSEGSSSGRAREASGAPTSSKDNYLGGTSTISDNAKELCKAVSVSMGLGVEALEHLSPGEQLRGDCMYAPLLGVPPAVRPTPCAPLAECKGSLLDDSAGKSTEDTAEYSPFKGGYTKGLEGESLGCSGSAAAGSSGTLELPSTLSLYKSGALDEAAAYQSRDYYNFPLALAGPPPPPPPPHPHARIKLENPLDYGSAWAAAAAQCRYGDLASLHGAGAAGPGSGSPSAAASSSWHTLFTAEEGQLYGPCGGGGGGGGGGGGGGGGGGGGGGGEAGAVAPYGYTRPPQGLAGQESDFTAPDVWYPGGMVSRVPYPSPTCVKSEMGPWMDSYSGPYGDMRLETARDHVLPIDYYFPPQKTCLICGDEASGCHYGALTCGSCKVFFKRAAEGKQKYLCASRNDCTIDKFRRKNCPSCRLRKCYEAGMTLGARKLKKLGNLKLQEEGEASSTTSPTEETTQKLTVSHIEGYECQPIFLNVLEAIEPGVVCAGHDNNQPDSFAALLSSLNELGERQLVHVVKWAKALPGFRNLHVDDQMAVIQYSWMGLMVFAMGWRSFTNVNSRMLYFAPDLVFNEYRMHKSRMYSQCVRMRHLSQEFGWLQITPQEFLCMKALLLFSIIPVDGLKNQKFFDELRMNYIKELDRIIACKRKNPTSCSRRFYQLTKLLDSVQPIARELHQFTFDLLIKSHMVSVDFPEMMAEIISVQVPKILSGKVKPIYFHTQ
Sequence of Estrogen receptor beta (Homo sapiens) (Q92731 whole entry, looked up, the tested form may be a part): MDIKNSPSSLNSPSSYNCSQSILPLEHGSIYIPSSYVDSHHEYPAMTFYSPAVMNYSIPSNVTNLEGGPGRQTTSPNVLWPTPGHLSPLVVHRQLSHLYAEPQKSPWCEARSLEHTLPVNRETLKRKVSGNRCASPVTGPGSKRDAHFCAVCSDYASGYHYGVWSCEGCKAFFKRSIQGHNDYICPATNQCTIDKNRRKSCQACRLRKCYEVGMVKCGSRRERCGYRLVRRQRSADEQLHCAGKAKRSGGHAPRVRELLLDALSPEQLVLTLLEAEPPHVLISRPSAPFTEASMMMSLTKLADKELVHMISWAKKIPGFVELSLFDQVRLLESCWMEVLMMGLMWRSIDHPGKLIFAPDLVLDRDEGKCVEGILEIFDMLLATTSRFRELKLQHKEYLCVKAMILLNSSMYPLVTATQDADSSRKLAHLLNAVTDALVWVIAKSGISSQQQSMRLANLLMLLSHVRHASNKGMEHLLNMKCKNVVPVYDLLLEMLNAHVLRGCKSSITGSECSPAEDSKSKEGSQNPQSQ
Sequence of Nuclear receptor subfamily 1 group I member 2 (Homo sapiens) (O75469 whole entry, looked up): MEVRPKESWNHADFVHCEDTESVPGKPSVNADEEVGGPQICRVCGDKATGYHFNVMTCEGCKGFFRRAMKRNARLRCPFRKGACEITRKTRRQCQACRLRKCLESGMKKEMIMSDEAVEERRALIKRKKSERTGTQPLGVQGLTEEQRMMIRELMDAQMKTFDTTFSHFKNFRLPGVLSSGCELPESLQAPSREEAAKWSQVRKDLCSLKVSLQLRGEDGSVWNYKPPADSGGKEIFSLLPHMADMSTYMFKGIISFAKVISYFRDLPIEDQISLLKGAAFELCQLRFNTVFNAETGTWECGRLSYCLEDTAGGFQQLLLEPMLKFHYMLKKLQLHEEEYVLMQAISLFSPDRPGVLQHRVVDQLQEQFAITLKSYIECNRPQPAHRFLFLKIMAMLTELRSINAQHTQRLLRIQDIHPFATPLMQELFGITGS
Sequence of PGR (gene 5241) (P06401 whole entry, looked up): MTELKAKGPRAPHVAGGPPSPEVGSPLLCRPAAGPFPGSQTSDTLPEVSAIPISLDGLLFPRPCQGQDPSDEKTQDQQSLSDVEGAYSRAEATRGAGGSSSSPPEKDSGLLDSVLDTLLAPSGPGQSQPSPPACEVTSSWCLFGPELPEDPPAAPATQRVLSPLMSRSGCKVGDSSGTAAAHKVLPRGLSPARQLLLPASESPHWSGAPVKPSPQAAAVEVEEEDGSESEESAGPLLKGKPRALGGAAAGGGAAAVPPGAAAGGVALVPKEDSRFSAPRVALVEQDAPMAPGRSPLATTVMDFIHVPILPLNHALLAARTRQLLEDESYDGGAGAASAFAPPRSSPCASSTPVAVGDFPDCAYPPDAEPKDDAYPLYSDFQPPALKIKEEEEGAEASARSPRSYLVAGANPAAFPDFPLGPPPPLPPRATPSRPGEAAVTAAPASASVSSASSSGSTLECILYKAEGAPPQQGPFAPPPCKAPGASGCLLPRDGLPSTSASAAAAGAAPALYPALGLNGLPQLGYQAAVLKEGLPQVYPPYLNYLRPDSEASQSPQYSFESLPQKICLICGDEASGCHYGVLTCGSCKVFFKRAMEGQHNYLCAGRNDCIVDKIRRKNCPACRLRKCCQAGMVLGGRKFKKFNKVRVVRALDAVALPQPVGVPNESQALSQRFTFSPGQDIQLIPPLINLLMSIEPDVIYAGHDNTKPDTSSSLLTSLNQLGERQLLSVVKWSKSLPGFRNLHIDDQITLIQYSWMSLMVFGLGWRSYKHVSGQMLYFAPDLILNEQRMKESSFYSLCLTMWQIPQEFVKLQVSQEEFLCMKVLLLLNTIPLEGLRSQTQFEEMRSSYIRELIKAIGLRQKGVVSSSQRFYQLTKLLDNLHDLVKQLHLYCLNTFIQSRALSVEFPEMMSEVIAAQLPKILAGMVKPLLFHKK
Sequence of human Thyroid Receptor Alpha (TRa), THRA (gene 7067) (P10827 whole entry, looked up): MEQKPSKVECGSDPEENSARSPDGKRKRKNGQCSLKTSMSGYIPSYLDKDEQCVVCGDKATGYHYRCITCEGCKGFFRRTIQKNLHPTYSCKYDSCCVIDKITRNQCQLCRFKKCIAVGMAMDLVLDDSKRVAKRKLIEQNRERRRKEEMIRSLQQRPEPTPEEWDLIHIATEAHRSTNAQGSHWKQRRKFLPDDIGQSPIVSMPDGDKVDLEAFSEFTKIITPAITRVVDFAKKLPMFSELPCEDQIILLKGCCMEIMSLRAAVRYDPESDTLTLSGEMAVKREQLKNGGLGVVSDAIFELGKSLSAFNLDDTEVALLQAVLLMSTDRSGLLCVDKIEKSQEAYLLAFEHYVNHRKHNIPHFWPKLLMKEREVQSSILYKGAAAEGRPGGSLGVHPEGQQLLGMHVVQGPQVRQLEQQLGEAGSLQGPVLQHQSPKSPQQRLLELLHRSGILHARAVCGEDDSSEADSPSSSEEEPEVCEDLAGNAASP

O=C1c2ccccc2C(=O)N1SC1CCCCC1
inactive: [1] | [2] | [3] | [4] | [5] | [6] | [7]
active: [8] 36.3 µM

C#C[C@]1(O)CC[C@H]2[C@@H]3CCC4=Cc5oncc5C[C@]4(C)[C@H]3CC[C@@]21C
inactive: [1] | [9]
active: [1] 11.5 µM | PGR (gene 5241) 41.5 µM | [10] 0.319 µM

O=Nc1ccc(Nc2ccccc2)cc1
inactive: [1] | [2] | [3] | [6]
active: [11] 11 µM | [12] 17.6 µM | [5] 46.4 µM | [7] 72.3 µM | [8] 28.2 µM

CC(=O)OCCOC(C)=O
inactive: [2] | [3] | [4] | [6] | [7] | [8]

OCCN1CCNCC1
inactive: [2] | [3] | [4] | [6] | [7] | [8]

CCC/C=C/C=O
inactive: [2] | [3] | [11] | [4] | [13] | [6] | [7] | [8]

CNCCCC12CCC(c3ccccc31)c1ccccc12
inactive: [1]

CC1=CCC2C(C1)C2(C)C (centres undefined)
inactive: [1]

CC(=O)[C@H]1CC[C@H]2[C@@H]3CC=C4C[C@@H](O)CC[C@]4(C)[C@H]3CC[C@]12C
inactive: [1]

CCCCCCCCCCCCCC(=O)O
inactive: [2] | [3] | [4] | [6] | [7] | [8]

CC1COc2ccccc2N1C(=O)C(Cl)Cl (centres undefined)
active: [1] 0.0627 µM | [5] 1.88 µM
inactive: [2] | [3] | [4] | [6] | [7] | [8]

CC(C)C(C)(C)C(C)(C)C(C)(C)S
inactive: [1]

c1cc(C(c2ccc(OCC3CO3)cc2)c2ccc(OCC3CO3)cc2)ccc1OCC1CO1 (centres undefined)
inactive: [1] | [5]

CC(C)(N)CO
inactive: [2] | [3] | [4] | [6] | [7] | [8]

c1ccc(CCCc2ccccn2)cc1
inactive: [2] | [3] | [4] | [6] | [7] | [8]

CN(CCOc1ccc(CC2SC(=O)NC2=O)cc1)c1ccccn1 (centres undefined)
active: [14] 2.07 µM
inactive: [1] | PGR (gene 5241)

NCCCN1CCOCC1
inactive: [2] | [3] | [11] | [4] | [6] | [7] | [8]

O=C(O)CCSCCC(=O)O
inactive: [1] | [5]

NC(=O)Nc1ccc(Cl)cc1
inactive: [2] | [3] | [4] | [5] | [6] | [7] | [8]

NNc1nc(-c2ccc(N)cc2)cs1
inactive: [1]

COC(=O)C1=C(C)NC(C)=C(C(=O)OCCN(C)Cc2ccccc2)C1c1cccc([N+](=O)[O-])c1 (centres undefined)
inactive: [5]
active: [1] 9.13 µM

CCCCCCCCC=O
inactive: [1] | [2] | [3] | [4] | [5] | [6] | [7] | [8]

Cc1cc(C2(c3cc(C)c(O)cc3C)OS(=O)(=O)c3ccccc32)c(C)cc1O
active: [1] 5.05 µM
inactive: [5]

CCCCc1ccc(N)cc1
inactive: [2] | [3] | [4] | [6] | [7] | [8]

CCN(CC)c1ccc2c(-c3ccccc3C(=O)O)c3ccc(=[N+](CC)CC)cc-3oc2c1
active: [2] 12.2 µM | [3] 12.2 µM | [4] 12.2 µM | [6] 12.2 µM
inactive: [7] | [8]

CCCCCCCCC
inactive: [2] | [3] | [4] | [6] | [7] | [8]

O=C(COc1ccc(Cl)cc1)N1CCN(Cc2ccc3c(c2)OCO3)CC1
inactive: [1]

BrC1CCC(Br)C(Br)CCC(Br)C(Br)CCC1Br (centres undefined)
inactive: [2] | [3] | [11] | [4] | [6] | [7] | [8]

CC(C)c1cccc(O)c1
inactive: [1] | [2] | [3] | [13] | [7] | [8]
active: [4] 52 µM | [6] 33.5 µM

Clc1ccc2c(c1)C(N1CCNCC1)=Nc1ccccc1O2
inactive: [1] | [5]

CCCC(=O)c1cc(O)c(O)cc1O
active: [1] 7.55 µM

Cc1ccc(S)cc1
inactive: [2] | [3] | [4] | [6] | [7] | [8]

CC(C)=CCCC(C)=CCCC(C)=CCO
inactive: [4] | [13]
active: [6] 12.8 µM

O=C(Oc1ccccc1)c1ccc(O)cc1
active: [4] 2.42 µM | [6] 4.86 µM
